Reference: PubChem BioAssay (NCATS)
Inconclusive results are not listed. A number with no mark means an inactive call. Calls of active or inactive are those of the source. The call rests on the fitted dose curve; in most records, active means well fitted curve in the direction sought with a large enough effect; inconclusive means small, poorly fitted or top-dose-only effect, or another doubt; inactive means no such curve, though single readings can be large; an effect the other way counts as inactive or inconclusive.

assay: Cell Viability - LYMP2-005 (AID 967); settings: LYMP2-005 lymphoblastoid cell viability; series mostly up to 92.2 µM; activity change, negative = viability loss: at the top concentration;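 on activity change, negative = viability loss: plate controls were DMSO only for no effect and 92 µM tetraoctylammonium bromide control for full effect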
Method in brief: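 LYMP2-005 human lymphoblastoid cells (2500/well) were treated with compounds for 24 h at 37 C. Intracellular ATP was then measured by CellTiter-Glo luminescence after 30 min at room temperature. AC50 values came from Hill-equation fits of qHTS concentration-response data.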
Potency means the concentration at half of the fitted maximal effect.

Going from `OCC(CO)(CBr)CBr` to `CCCCCCN`, the “activity change, negative = viability loss” value falls from 6.69% to -0.873%.

First: Nc1cc(C(=O)O)c(O)c(S(=O)(=O)O)c1
Second: O=C(OCc1ccccc1)c1ccccc1O
The “activity change, negative = viability loss” value of the first is higher: 31.1% for the first, 23.4% for the second.

First: Oc1ccc2c(c1)OCO2
Second: COc1ccc(C)cc1N
The “activity change, negative = viability loss” value of the first is lower: 4.56% for the first, 6.38% for the second.

Going from `c1ccncc1` to `c1c[nH]cn1`, the “activity change, negative = viability loss” value rises from 2.11% to 16.8%.

Compared with `CC(=O)OC1CC(C)OC(C)O1` (centres undefined), `CCOC(=O)C1OC1c1ccccc1` (centres undefined) is higher in “activity change, negative = viability loss” value: -8.13% for the first, 2.16% for the second.

Going from `CCN(CC)c1ccc2c(C)cc(=O)oc2c1` to `CCc1ccc(C(c2ccc(CC)cc2)C(Cl)Cl)cc1`, the “activity change, negative = viability loss” value falls from 8.52% to 3.19%.

Going from `c1ccc(SCCSc2ccccc2)cc1` to `CC(=O)OC(C(=O)c1ccccc1)c1ccccc1` (centres undefined), the “activity change, negative = viability loss” value falls from 15.3% to -1.72%.

Going from `O=C(O)/C=C/c1ccc(/C=C/C(=O)O)cc1` to `COc1ccc(C(=O)Nc2ccccc2)cc1[N+](=O)[O-]`, the “activity change, negative = viability loss” value falls from -23.8% to -56.1%.

Compared with `CCCCOC(=O)COc1ccc(Cl)cc1Cl`, `COc1cc(-c2ccc(N=C=O)c(OC)c2)ccc1N=C=O` is higher in “activity change, negative = viability loss” value: -30.4% for the first, 7.14% for the second.

Compared with `CCC(Cl)CC(Cl)C(Cl)C(Cl)C(Cl)C(C)Cl` (centres undefined), `C=CC1CO1` (centres undefined) is higher in “activity change, negative = viability loss” value: 0.412% for the first, 6.45% for the second.

Going from `C[C@@H]1CC2(OC(O)[C@]3(C)O[C@H]23)O[C@H]2C[C@@]3(C)[C@@H]4CC[C@H]5C(C)(C)C(O[C@@H]6OC[C@@H](O)[C@H](O)[C@H]6O)CC[C@@]56C[C@@]46CC[C@]3(C)[C@@H]12` (some centres undefined) to `O=[N+]([O-])c1ccccc1Nc1ccccc1`, the “activity change, negative = viability loss” value rises from -38.8% to 4.51%.

For `C/C=C/C=C/C=O`, the Potency was 39.8 µM (active).

assay: Cell Viability - LYMP2-009 (AID 968); settings: LYMP2-009 lymphoblastoid cell viability; series mostly up to 92.2 µM; activity change, negative = viability loss: at the top concentration; further: nearly all actives have a fitted effect of over 55% in size;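 on activity change, negative = viability loss: 0% = DMSO alone and the full-kill end = tetraoctylammonium bromide at 92 µM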

First: CCCCCCc1ccc(-c2ccc(C#N)cc2)cc1
Second: CCc1ccc(C(c2ccc(CC)cc2)C(Cl)Cl)cc1
The “activity change, negative = viability loss” value of the first is higher: -1.6% for the first, -1.97% for the second.

Going from `Nc1cnn([C@@H]2O[C@H](CO)[C@@H](O)[C@H]2O)c(=O)n1` to `CCOC(=O)C1OC1c1ccccc1` (centres undefined), the “activity change, negative = viability loss” value falls from 5.28% to -7.53%.

Compared with `Oc1c(Cl)cc(Cl)c(Cl)c1Cl`, `CCCCOC(=O)COc1ccc(Cl)cc1Cl` is lower in “activity change, negative = viability loss” value: -7.99% for the first, -8.81% for the second.

Going from `CC(C)OCC1CO1` (centres undefined) to `CCC(Cl)CC(Cl)C(Cl)C(Cl)C(Cl)C(C)Cl` (centres undefined), the “activity change, negative = viability loss” value rises from -12% to -10.2%.

Going from `C/C(Cl)=C/CCl` to `CC(=O)OC1CC(C)OC(C)O1` (centres undefined), the “activity change, negative = viability loss” value falls from -0.985% to -10.5%.

First: c1ccc(COCc2ccccc2)cc1
Second: c1ccc(SCCSc2ccccc2)cc1
The “activity change, negative = viability loss” value of the first is higher: -5.57% for the first, -9.24% for the second.

Compared with `O=[N+]([O-])c1cccc(I)c1`, `COc1ccc([N+](=O)[O-])cc1N` is higher in “activity change, negative = viability loss” value: -2.84% for the first, -2.07% for the second.

First: c1ccc2c(c1)ccc1ccccc12
Second: O=[N+]([O-])c1ccccc1Nc1ccccc1
The “activity change, negative = viability loss” value of the first is lower: -2.98% for the first, 2.75% for the second.

Going from `Cc1ccc(C(=O)O)cc1[N+](=O)[O-]` to `COc1ccc(C(=O)Nc2ccccc2)cc1[N+](=O)[O-]`, the “activity change, negative = viability loss” value falls from 3.39% to -13.9%.

Going from `OCC(CO)(CBr)CBr` to `CC(=O)Nc1cccc(C)c1`, the “activity change, negative = viability loss” value falls from -1.42% to -6.03%.

Compared with `Oc1ccc2c(c1)OCO2`, `CCN(CC)c1ccc2c(C)cc(=O)oc2c1` is lower in “activity change, negative = viability loss” value: 4.57% for the first, -16.5% for the second.

Compared with `c1c[nH]cn1`, `COc1cc(-c2ccc(N=C=O)c(OC)c2)ccc1N=C=O` is higher in “activity change, negative = viability loss” value: -5.2% for the first, -5.11% for the second.

In the case of `C[C@@H]1CC2(OC(O)[C@]3(C)O[C@H]23)O[C@H]2C[C@@]3(C)[C@@H]4CC[C@H]5C(C)(C)C(O[C@@H]6OC[C@@H](O)[C@H](O)[C@H]6O)CC[C@@]56C[C@@]46CC[C@]3(C)[C@@H]12` (some centres undefined), the “activity change, negative = viability loss” value was -18.9%.

In the case of `C/C=C/C=C/C=O`, the Potency was 39.8 µM (active).
